Assay results taken from PubChem BioAssay (EPA / NIEHS).
Several values for one entry are separate records, joined by “and”; a condition that tells them apart may be missing. Equal entries are not always repeated. Activity calls are given as the source filed them. The calls were made as follows: active = hit-call score of the fitted dose curve at least 0.9, where 1 is the maximum; inactive = score below 0.9.

Assay: CCTE_Harrill_HTTr_Viability_MCF7: CCTE's 6-hour Cell Viability Assessment for the High-Throughput Transcriptomics (HTTr) Platform, in MCF-7 cells cultured in DMEM + 10% fetal bovine serum, Harrill Lab (AID 2284010)
Method in brief: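 Viability measured through PI dye exclusion by high-content imaging at 6 h post-dosing.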
In the case of COc1ccccc1N, the outcome is reported as “inactive”. With Brc1c(Br)c(Br)c(Oc2c(Br)c(Br)c(Br)c(Br)c2Br)c(Br)c1Br the outcome was “inactive”. In the case of OC[C@@H](O)[C@H]1O[C@@H]2O[C@H](C(Cl)(Cl)Cl)O[C@@H]2[C@H]1O, the outcome is reported as “inactive”. In the case of CCCSP(=S)(OCC)Oc1ccc(Cl)cc1Cl (stereo unspecified), the outcome is reported as “inactive”. For COCCl, the outcome was “inactive”. In the case of CCOCn1c(-c2ccc(Cl)cc2)c(C#N)c(Br)c1C(F)(F)F, the outcome is reported as “inactive”. For CC(C)=CC1C(C(=O)OCc2cccc(Oc3ccccc3)c2)C1(C)C (stereo unspecified), the outcome was “inactive”. In the case of Clc1cccc(Cl)c1, the outcome is reported as “inactive”. For C[C@H]1C(=O)O[C@@H]2CCN3CC=C(COC(=O)[C@](C)(O)[C@]1(C)O)[C@H]23, the outcome was “inactive”. In the case of O=C(NC(=O)c1c(F)cccc1F)Nc1ccc(Cl)cc1, the outcome is reported as “inactive”. For Cc1cccc(C)c1NC(=O)CN1CCCC1=O, the outcome was “inactive”. With O=CCCl the outcome was “inactive”. For O=S1(=O)OC(c2cc(Br)c(O)c(Br)c2)(c2cc(Br)c(O)c(Br)c2)c2ccccc21, the outcome was “inactive”. With C1CCC(C2CCCCC2)CC1 the outcome was “inactive”. In the case of O=C1C=CC(=O)c2ccccc21, the AC50 is reported as 69.1 µM (active). With CCOC(=O)OC1=C(c2cc(C)ccc2C)C(=O)NC12CCC(OC)CC2 (stereo unspecified) the outcome was “inactive”. For O=C1C[C@@H]2OCC=C3CN4CC[C@]56c7ccccc7N1[C@H]5[C@H]2[C@H]3C[C@H]46, the outcome was “inactive”. With Cc1cc(SCc2sc(-c3ccc(C(F)(F)F)c(F)c3)nc2C)ccc1OCC(=O)O the outcome was “inactive”. With Cc1cc(Cl)ccc1N the outcome was “inactive”. With CCOC(=O)c1ccccc1S(=O)(=O)NC(=O)Nc1nc(Cl)cc(OC)n1 the outcome was “inactive”. For O=[N+]([O-])c1ccc(Cl)c([N+](=O)[O-])c1, the AC50 was 67.7 µM (active) and 56.9 µM (active). For CNC(=O)CSP(=O)(OC)OC, the outcome was “inactive”. In the case of CNC(=O)O/N=C/C(C)(C)S(C)(=O)=O, the outcome is reported as “inactive”. With Nc1ncn[nH]1 the outcome was “inactive”. With CC(C)N(C(=O)CCl)c1ccccc1 the outcome was “inactive”. With N#CCC#N the outcome was “inactive”. With C[CH2][Hg][S]c1ccccc1C(=O)O the AC50 was 49.1 µM (active). With CCOc1cc(C=O)ccc1O the outcome was “inactive”. In the case of CCOC(=O)CCN(SN(C)C(=O)Oc1cccc2c1OC(C)(C)C2)C(C)C, the outcome is reported as “inactive”. In the case of CCOP(=S)(OCC)O/N=C(\C#N)c1ccccc1, the outcome is reported as “inactive”. For O=C(O)COc1ccc(Cl)cc1, the outcome was “inactive”.
